In ChEMBL document CHEMBL3433997, “St. Jude Leishmania screening dataset” (2016):

The molecules below were run against Solute carrier family 2, facilitated glucose transporter member 1 (Homo sapiens) (UniProt P11166) (assay: ST_JUDE_LEISH: Cytotoxicity at 2uM final concentration against transgenic Leishmania Mexicana promastigotes LmGLUT1 that are glucose transport deficient and complemented with the human glucose transporter GLUT1. Activity is measured by DNA content using SYBR green in vitro).
Format: functional

Solute carrier family 2, facilitated glucose transporter member 1 (Homo sapiens), sequence (P11166 whole entry): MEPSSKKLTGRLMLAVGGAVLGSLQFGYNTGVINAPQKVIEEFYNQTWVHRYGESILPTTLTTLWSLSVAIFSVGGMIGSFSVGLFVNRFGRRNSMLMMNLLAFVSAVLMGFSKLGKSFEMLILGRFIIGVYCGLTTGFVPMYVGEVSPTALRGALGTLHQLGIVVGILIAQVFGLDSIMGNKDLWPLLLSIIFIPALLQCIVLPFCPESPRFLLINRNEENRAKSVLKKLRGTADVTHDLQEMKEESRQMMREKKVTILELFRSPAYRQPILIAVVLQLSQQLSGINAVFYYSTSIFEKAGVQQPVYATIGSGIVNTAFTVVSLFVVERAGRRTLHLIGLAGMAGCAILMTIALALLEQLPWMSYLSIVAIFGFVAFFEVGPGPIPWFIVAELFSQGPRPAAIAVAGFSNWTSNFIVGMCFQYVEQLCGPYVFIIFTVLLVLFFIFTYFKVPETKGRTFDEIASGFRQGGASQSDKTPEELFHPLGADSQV

| Structure (SMILES) | inhibition |
| --- | --- |
| CCOC(=O)N/N=C/[C@H](CCc1ccccc1)NC(=O)[C@H](CC(C)C)NC(=O)c1cc2cccc(OC)c2o1 | 4.25% |
| Oc1cc(Nc2ccnc3ccc(I)cc23)c(F)cc1Cl | 0.49% |
| COc1cccc(NC(=O)Nc2ccc(C)c(-c3ccc(C(=O)Nc4ccncc4)cc3)c2)c1 | -1.55% |
| COc1ccccc1C1CC(c2ccccc2)=NN1C(=O)c1ccco1 (stereo not given) | -0.28% |
| O=C(/C=C/c1ccccc1Cl)Nc1ccc(Br)c(OCCN2CCN(CCN3CCCC3)CC2)c1 | 4.13% |
| Oc1c(C(Nc2nc3ccccc3s2)c2ccc(OC(F)F)cc2)ccc2cccnc12 (stereo not given) | 4.38% |
| CS(=O)(=O)c1ccc(-c2cc(C(F)(F)F)nc(N[C@@H]3CCCC[C@H]3OCc3ccccc3)n2)cc1 | 1.33% |
| O=C(Nc1cccc(CN2CCCN(CCc3ccccc3)CC2)c1)c1ccc(Cl)c(Cl)c1 | 8.79% |
| N#Cc1ccc2c(c1)CCN(CCC1CCC(NC(=O)/C=C/c3nc4ccccc4s3)CC1)CC2 (stereo not given) | 1.83% |
| Cc1nnsc1C(=O)Nc1cccc(-c2ccc(-c3nc4cc(F)ccc4[nH]3)s2)c1 | 1.06% |
| Cc1nnc2c(NC(=O)NC3CCCC3)cc3cc(-c4ccc(CN5CCN(C)CC5)cc4)ccc3n12 | 7.2% |
| Cc1ccc(NC(=O)c2cc(S(=O)(=O)NC(C)(C)C)ccc2C)nc1 | 0.04% |
| COc1cccc2cc(C(=O)N[C@@H](CC(C)C)C(=O)N[C@H](/C=N/N3C(=O)CN(Cc4ccccc4)C3=O)CCc3ccccc3)oc12 | 7.07% |
| CC1(C)N=C(N)N=C(N)N1OCc1ccc2c(c1)OCO2 | 9.15% |
| COc1ccc(-c2cccc(CNCc3ccc(F)cc3)c2)cc1S(=O)(=O)NCCN1CCCC1 | 7.5% |
| Clc1ccc(-c2cc3c(NCc4ccncc4)nccc3s2)cc1 | 6.24% |
| COc1ccc(O)c(C(=O)c2cc(C#N)c(=O)n(-c3ccc(Oc4ccccc4)cc3)c2)c1 | 10.2% |
| Cc1cc(O)c(CN(C)Cc2ccc3c(c2)OCO3)cc1C(C)C | -0.84% |
| CC1CCC(NCc2ccc3c(CNC4CCC(C)CC4)c(O)ccc3c2O)CC1 (stereo not given) | 1.24% |
| FC(F)(F)c1ccc(/C=C/c2cncnc2Nc2ccc3[nH]c(Cc4ccccc4)nc3c2)cc1 | 4.97% |

| Structure (SMILES) | inhibition |
| --- | --- |
| N#Cc1ccc2c(c1)CCN(CCC1CCC(NC(=O)c3cc4cccc([N+](=O)[O-])c4[nH]3)CC1)C2 (stereo not given) | 10.1% |
| CCCNC(=O)Nc1ccc(N(C)c2ccnc(NC3CC3)n2)cc1 | 7% |
| CCn1c(Sc2ccc(C#N)c([N+](=O)[O-])c2)nnc1-c1ccc(OC)cc1 | 2.25% |
| Cc1nc(C)n(CC(=O)Nc2cccc(-c3cccc(-c4nc5cc(C(F)(F)F)ccc5[nH]4)c3)c2)n1 | 10.2% |
| CN(C)CCOc1ccc(N2CCN(CCCCNC(=O)c3ccc(/C=C/c4cc(Cl)cc(Cl)c4)cc3)CC2)cc1 | -0.63% |
| COc1cc(C)nc2ccc(NC(=O)c3cc([N+](=O)[O-])cc([N+](=O)[O-])c3)cc12 | 2.43% |
| Cc1[nH]c(C)c(Cc2ccc(Oc3ccc(OC(F)(F)F)cc3)cc2)c(=O)c1Br | -0.67% |
| O=C(Nc1ccc(CCNC2=NCCN2)cc1)Nc1ccc(CCNC2=NCCN2)cc1 | 3.77% |
| COc1ccc(C(=O)N2CCN(c3ccc([N+](=O)[O-])c(NC4CC4)c3)CC2)cc1Br | 14.4% |
| Cc1ccc(Nc2ccnc(Nc3ccc(C)c(F)c3)n2)cc1O | 9.14% |
| Cc1cc(N2CCCC2)nc(Nc2ccc(NC(=O)c3ccccc3F)cc2)n1 | 1.09% |
| CC(C)C[C@@H](/C=N/N1CCNC1=O)NC(=O)[C@H](CC(C)C)NC(=O)c1ccc(OCCN2CCOCC2)cc1 | 0.84% |
| CCCCCCN1CCN(Cc2cccc(NC(=O)c3cc4ccccc4o3)c2)CC1 | 1.59% |
| N#Cc1ccc(-c2ccc(C(=O)NC3CCN(CCN4CCC(c5cn(CCOC6CCCCO6)c6ccccc56)CC4)CC3)cc2)cc1 (stereo not given) | 14.4% |
| COc1ccc(Cl)cc1N1CCN(CCCNC(=O)c2ccc(-c3nc4ccc(C(F)(F)F)cc4[nH]3)c(C)c2)CC1 | 2.82% |
| N#Cc1cnc(Nc2ccc(Oc3ccccc3)cc2)nc1Nc1cccc(S(N)(=O)=O)c1 | -0.14% |
| Cc1cccc(C)c1/N=C1\NC(=S)N(c2cccc(Cl)c2)C12CCC(C(C)(C)C)CC2 (stereo not given) | -2.68% |
| O=C(CN1CCN(C(=O)c2ccco2)CC1)Nc1ccc(Br)cc1Cl | -3.24% |
| CC(=NNC(=N)N)c1ccc2c(ccc3ccccc32)c1 | 2.47% |
| COc1ccc2nccc(NCC3(O)CCN(CC(O)c4ccc5c(c4)NC(=O)CS5)CC3)c2n1 (stereo not given) | 3.39% |

These molecules were tested against Hexose transporter 1 (Plasmodium falciparum) (UniProt O97467) (assay: ST_JUDE_LEISH: Cytotoxicity at 2uM final concentration against transgenic Leishmania Mexicana promastigotes LmPfHT that are glucose transport deficient and complemented with the Plasmodium falciparum hexose transporter. Activity is measured by DNA content using SYBR green in vitro).
Format: functional

| Structure (SMILES) | inhibition |
| --- | --- |
| CCOC(=O)N/N=C/[C@H](CCc1ccccc1)NC(=O)[C@H](CC(C)C)NC(=O)c1cc2cccc(OC)c2o1 | 5.56% |
| Oc1cc(Nc2ccnc3ccc(I)cc23)c(F)cc1Cl | 1.05% |
| COc1cccc(NC(=O)Nc2ccc(C)c(-c3ccc(C(=O)Nc4ccncc4)cc3)c2)c1 | -1.72% |
| COc1ccccc1C1CC(c2ccccc2)=NN1C(=O)c1ccco1 (stereo not given) | -0.6% |
| O=C(/C=C/c1ccccc1Cl)Nc1ccc(Br)c(OCCN2CCN(CCN3CCCC3)CC2)c1 | 3.71% |
| Oc1c(C(Nc2nc3ccccc3s2)c2ccc(OC(F)F)cc2)ccc2cccnc12 (stereo not given) | 0.37% |
| CS(=O)(=O)c1ccc(-c2cc(C(F)(F)F)nc(N[C@@H]3CCCC[C@H]3OCc3ccccc3)n2)cc1 | 1.84% |
| O=C(Nc1cccc(CN2CCCN(CCc3ccccc3)CC2)c1)c1ccc(Cl)c(Cl)c1 | 8.5% |
| N#Cc1ccc2c(c1)CCN(CCC1CCC(NC(=O)/C=C/c3nc4ccccc4s3)CC1)CC2 (stereo not given) | 0.31% |
| Cc1nnsc1C(=O)Nc1cccc(-c2ccc(-c3nc4cc(F)ccc4[nH]3)s2)c1 | 0.37% |
| Cc1nnc2c(NC(=O)NC3CCCC3)cc3cc(-c4ccc(CN5CCN(C)CC5)cc4)ccc3n12 | 4.95% |
| Cc1ccc(NC(=O)c2cc(S(=O)(=O)NC(C)(C)C)ccc2C)nc1 | 0.34% |
| COc1cccc2cc(C(=O)N[C@@H](CC(C)C)C(=O)N[C@H](/C=N/N3C(=O)CN(Cc4ccccc4)C3=O)CCc3ccccc3)oc12 | 8.34% |
| CC1(C)N=C(N)N=C(N)N1OCc1ccc2c(c1)OCO2 | 6.63% |
| COc1ccc(-c2cccc(CNCc3ccc(F)cc3)c2)cc1S(=O)(=O)NCCN1CCCC1 | 8.55% |
| Clc1ccc(-c2cc3c(NCc4ccncc4)nccc3s2)cc1 | 4.38% |
| COc1ccc(O)c(C(=O)c2cc(C#N)c(=O)n(-c3ccc(Oc4ccccc4)cc3)c2)c1 | 8.65% |
| Cc1cc(O)c(CN(C)Cc2ccc3c(c2)OCO3)cc1C(C)C | -1.41% |
| CC1CCC(NCc2ccc3c(CNC4CCC(C)CC4)c(O)ccc3c2O)CC1 (stereo not given) | -0.12% |
| FC(F)(F)c1ccc(/C=C/c2cncnc2Nc2ccc3[nH]c(Cc4ccccc4)nc3c2)cc1 | 6.03% |

| Structure (SMILES) | inhibition |
| --- | --- |
| N#Cc1ccc2c(c1)CCN(CCC1CCC(NC(=O)c3cc4cccc([N+](=O)[O-])c4[nH]3)CC1)C2 (stereo not given) | 10.8% |
| CCCNC(=O)Nc1ccc(N(C)c2ccnc(NC3CC3)n2)cc1 | 5.59% |
| CCn1c(Sc2ccc(C#N)c([N+](=O)[O-])c2)nnc1-c1ccc(OC)cc1 | 4.95% |
| Cc1nc(C)n(CC(=O)Nc2cccc(-c3cccc(-c4nc5cc(C(F)(F)F)ccc5[nH]4)c3)c2)n1 | 9.76% |
| CN(C)CCOc1ccc(N2CCN(CCCCNC(=O)c3ccc(/C=C/c4cc(Cl)cc(Cl)c4)cc3)CC2)cc1 | 0.08% |
| COc1cc(C)nc2ccc(NC(=O)c3cc([N+](=O)[O-])cc([N+](=O)[O-])c3)cc12 | 0.24% |
| Cc1[nH]c(C)c(Cc2ccc(Oc3ccc(OC(F)(F)F)cc3)cc2)c(=O)c1Br | -0.95% |
| O=C(Nc1ccc(CCNC2=NCCN2)cc1)Nc1ccc(CCNC2=NCCN2)cc1 | 3.97% |
| COc1ccc(C(=O)N2CCN(c3ccc([N+](=O)[O-])c(NC4CC4)c3)CC2)cc1Br | 14.1% |
| Cc1ccc(Nc2ccnc(Nc3ccc(C)c(F)c3)n2)cc1O | 12.6% |
| Cc1cc(N2CCCC2)nc(Nc2ccc(NC(=O)c3ccccc3F)cc2)n1 | 2.77% |
| CC(C)C[C@@H](/C=N/N1CCNC1=O)NC(=O)[C@H](CC(C)C)NC(=O)c1ccc(OCCN2CCOCC2)cc1 | 6.5% |
| CCCCCCN1CCN(Cc2cccc(NC(=O)c3cc4ccccc4o3)c2)CC1 | 1.56% |
| N#Cc1ccc(-c2ccc(C(=O)NC3CCN(CCN4CCC(c5cn(CCOC6CCCCO6)c6ccccc56)CC4)CC3)cc2)cc1 (stereo not given) | 6.81% |
| COc1ccc(Cl)cc1N1CCN(CCCNC(=O)c2ccc(-c3nc4ccc(C(F)(F)F)cc4[nH]3)c(C)c2)CC1 | 0.02% |
| N#Cc1cnc(Nc2ccc(Oc3ccccc3)cc2)nc1Nc1cccc(S(N)(=O)=O)c1 | 5.38% |
| Cc1cccc(C)c1/N=C1\NC(=S)N(c2cccc(Cl)c2)C12CCC(C(C)(C)C)CC2 (stereo not given) | -1.2% |
| O=C(CN1CCN(C(=O)c2ccco2)CC1)Nc1ccc(Br)cc1Cl | -1.31% |
| CC(=NNC(=N)N)c1ccc2c(ccc3ccccc32)c1 | 1.59% |
| COc1ccc2nccc(NCC3(O)CCN(CC(O)c4ccc5c(c4)NC(=O)CS5)CC3)c2n1 (stereo not given) | 2.49% |
